Out of some 5,500 compounds screened, about 2,000 (36%) were called active. Another 18% or so got no clear call; they are omitted. Rule as the data show it: active = normalized growth mostly below about 0.91 (no sharp cut-off); inconclusive = no clear call, values can overlap the other calls; inactive = mostly above about 0.92. Some of the results follow.
Experiment: chemical genetic growth profiling, strain panel (AID 1159580);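 also: tested at 20 µM; growth read once vehicle control cultures reached saturation at 30 °C; 1 = growth at the plate median or of vehicle wells; lower values mean less growth of the strain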
Conditions: growth OD

Measured: normalized growth

CC(=O)Oc1cc(OC(C)=O)c2c(=O)c(-c3ccccc3)coc2c1
inactive: S. cerevisiae deletion strains, locus YAL013W, strain DEP1, stronger effect = lower value 0.995 | S. cerevisiae deletion strains, locus YBR021W, strain FUR4, stronger effect = lower value 0.978 | S. cerevisiae deletion strains, locus YBR229C, strain ROT2, stronger effect = lower value 1 | S. cerevisiae deletion strains, locus YCL029C, strain bik1, stronger effect = lower value 1 | S. cerevisiae deletion strains, locus YDL035C, strain GPR1, stronger effect = lower value 0.997 | S. cerevisiae deletion strains, locus YDL074C, strain BRE1, stronger effect = lower value 0.989 | S. cerevisiae deletion strains, locus YDL101C, strain DUN1, stronger effect = lower value 1.01 | S. cerevisiae deletion strains, locus YDL134C, strain PPH21, stronger effect = lower value 1.01 | S. cerevisiae deletion strains, locus YDL185W, strain tfp1, stronger effect = lower value 0.998 | S. cerevisiae deletion strains, locus YDL192W, strain arf1, stronger effect = lower value 0.993 | S. cerevisiae deletion strains, locus YDR101C, strain arx1, stronger effect = lower value 0.982 | S. cerevisiae deletion strains, locus YDR150W, strain NUM1, stronger effect = lower value 1.02 | S. cerevisiae deletion strains, locus YDR162C, strain NBP2, stronger effect = lower value 1.01 | S. cerevisiae deletion strains, locus YDR318W, strain mcm21, stronger effect = lower value 0.982 | S. cerevisiae deletion strains, locus YDR388W, stronger effect = lower value 1 | S. cerevisiae deletion strains, locus YDR502C, strain sam2, stronger effect = lower value 0.978 | S. cerevisiae deletion strains, locus YEL061C, strain CIN8, stronger effect = lower value 1.01 | S. cerevisiae deletion strains, locus YER110C, stronger effect = lower value 0.992 | S. cerevisiae deletion strains, locus YER155C, strain BEM2, stronger effect = lower value 1.01 | S. cerevisiae deletion strains, locus YER167W, strain BCK2, stronger effect = lower value 1.02 | S. cerevisiae deletion strains, locus YGL078C, strain dbp3, stronger effect = lower value 0.991 | S. cerevisiae deletion strains, locus YGL086W, strain mad1, stronger effect = lower value 1 | S. cerevisiae deletion strains, locus YGL248W, strain PDE1, stronger effect = lower value 1.01 | S. cerevisiae deletion strains, locus YGR078C, strain PAC10, stronger effect = lower value 1 | S. cerevisiae deletion strains, locus YGR135W, strain pre9, stronger effect = lower value 0.985 | S. cerevisiae deletion strains, locus YGR229C, strain SMI1, stronger effect = lower value 1.02 | S. cerevisiae deletion strains, locus YGR252W, strain gcn5, stronger effect = lower value 0.888 | S. cerevisiae deletion strains, locus YHR030C, strain SLT2, stronger effect = lower value 1.01 | S. cerevisiae deletion strains, locus YHR079C, strain IRE1 (second series), stronger effect = lower value 0.98 | S. cerevisiae deletion strains, locus YHR094C, strain hxt1, stronger effect = lower value 0.988 | S. cerevisiae deletion strains, locus YHR129C, strain ARP1, stronger effect = lower value 1 | S. cerevisiae deletion strains, locus YHR200W, strain rpn10, stronger effect = lower value 1 | S. cerevisiae deletion strains, locus YIL066C, strain RNR3, stronger effect = lower value 1.02 | S. cerevisiae deletion strains, locus YIL073C, strain SPO22, stronger effect = lower value 1 | S. cerevisiae deletion strains, locus YIL125W, strain kgd1, stronger effect = lower value 0.992 | S. cerevisiae deletion strains, locus YIR030C, strain dcg1, stronger effect = lower value 1 | S. cerevisiae deletion strains, locus YJL095W, strain BCK1, stronger effect = lower value 1.01 | S. cerevisiae deletion strains, locus YJL134W, strain LCB3, stronger effect = lower value 1.01 | S. cerevisiae deletion strains, locus YJL168C, strain set2, stronger effect = lower value 1 | S. cerevisiae deletion strains, locus YJL187C, strain SWE1 (second series), stronger effect = lower value 1 | S. cerevisiae deletion strains, locus YJR043C, strain POL32, stronger effect = lower value 0.987 | S. cerevisiae deletion strains, locus YJR075W, strain HOC1, stronger effect = lower value 1.02 | S. cerevisiae deletion strains, locus YKL009W, strain mrt4, stronger effect = lower value 1.02 | S. cerevisiae deletion strains, locus YKL068W, stronger effect = lower value 0.993 | S. cerevisiae deletion strains, locus YKL085W, strain MDH1 (second series), stronger effect = lower value 0.982 | S. cerevisiae deletion strains, locus YKL085W, strain MDH1, stronger effect = lower value 0.982 | S. cerevisiae deletion strains, locus YKL190W, strain CNB1, stronger effect = lower value 1.03 | S. cerevisiae deletion strains, locus YKR001C, strain vps1, stronger effect = lower value 0.944 | S. cerevisiae deletion strains, locus YLR039C, strain RIC1, stronger effect = lower value 0.901 | S. cerevisiae deletion strains, locus YLR058C, strain SHM2, stronger effect = lower value 1.01 | S. cerevisiae deletion strains, locus YLR102C, strain apc9, stronger effect = lower value 1 | S. cerevisiae deletion strains, locus YLR262C, strain YPT6, stronger effect = lower value 0.913 | S. cerevisiae deletion strains, locus YLR268W, strain sec22, stronger effect = lower value 0.983 | S. cerevisiae deletion strains, locus YLR330W, strain CHS5, stronger effect = lower value 1.01 | S. cerevisiae deletion strains, locus YLR342W, strain FKS1 (second series), stronger effect = lower value 0.966 | S. cerevisiae deletion strains, locus YLR371W, strain rom2, stronger effect = lower value 1 | S. cerevisiae deletion strains, locus YLR418C, strain cdc73, stronger effect = lower value 0.891 | S. cerevisiae deletion strains, locus YML016C, strain PPZ1, stronger effect = lower value 1.02 | S. cerevisiae deletion strains, locus YML032C, strain rad52, stronger effect = lower value 1 | S. cerevisiae deletion strains, locus YML124C, strain tub3, stronger effect = lower value 0.995 | S. cerevisiae deletion strains, locus YMR078C, strain ctf18, stronger effect = lower value 1 | S. cerevisiae deletion strains, locus YMR223W, strain ubp8, stronger effect = lower value 0.992 | S. cerevisiae deletion strains, locus YMR263W, strain SAP30, stronger effect = lower value 1 | S. cerevisiae deletion strains, locus YMR307W, strain GAS1, stronger effect = lower value 0.858 | S. cerevisiae deletion strains, locus YNL067W, strain RPL9B, stronger effect = lower value 1 | S. cerevisiae deletion strains, locus YNL128W, strain TEP1, stronger effect = lower value 1.03 | S. cerevisiae deletion strains, locus YNL153C, strain GIM3, stronger effect = lower value 1.02 | S. cerevisiae deletion strains, locus YNL233W, strain BNI4, stronger effect = lower value 1.02 | S. cerevisiae deletion strains, locus YNL250W, strain rad50, stronger effect = lower value 0.974 | S. cerevisiae deletion strains, locus YNL271C, strain bni1, stronger effect = lower value 0.991 | S. cerevisiae deletion strains, locus YNL298W, strain CLA4, stronger effect = lower value 0.999 | S. cerevisiae deletion strains, locus YNL307C, strain MCK1, stronger effect = lower value 0.932 | S. cerevisiae deletion strains, locus YNL322C, strain KRE1, stronger effect = lower value 1.01 | S. cerevisiae deletion strains, locus YNR052C, strain pop2, stronger effect = lower value 0.989 | S. cerevisiae deletion strains, locus YOL006C, strain TOP1, stronger effect = lower value 0.991 | S. cerevisiae deletion strains, locus YOL012C, strain htz1 0.735 | S. cerevisiae deletion strains, locus YOL147C, strain pex11, stronger effect = lower value 0.994 | S. cerevisiae deletion strains, locus YOR061W, strain CKA2, stronger effect = lower value 1.02 | S. cerevisiae deletion strains, locus YOR069W, strain VPS5, stronger effect = lower value 1.01 | S. cerevisiae deletion strains, locus YOR136W, strain idh2, stronger effect = lower value 0.997 | S. cerevisiae deletion strains, locus YOR144C, strain elg1, stronger effect = lower value 1 | S. cerevisiae deletion strains, locus YOR184W, strain ser1, stronger effect = lower value 0.986 | S. cerevisiae deletion strains, locus YOR316C, strain cot1, stronger effect = lower value 1 | S. cerevisiae deletion strains, locus YPL055C, strain LGE1, stronger effect = lower value 0.991 | S. cerevisiae deletion strains, locus YPL241C, strain CIN2, stronger effect = lower value 1.01 | S. cerevisiae deletion strains, locus YPR119W, strain clb2, stronger effect = lower value 0.999 | S. cerevisiae deletion strains, locus YPR141C, strain kar3, stronger effect = lower value 0.979 | S. cerevisiae deletion strains, locus YPR163C, strain tif3, stronger effect = lower value 0.994 | S. cerevisiae deletion strains, locus YPR167C, strain met16, stronger effect = lower value 0.996 | S. cerevisiae deletion strains, strain wtn01, stronger effect = lower value 0.984 | S. cerevisiae strains, strain wild type, stronger effect = lower value 1.01

From PubChem BioAssay AID1159580 (chemical genetic matrix, 2015)
